The record followed here is PubChem BioAssay (Tox21).

A short description of experiment [1]: A CellTox Green Cytotoxicity Assay to monitor cytotoxicity in HepG2 cells - 0 hour (AID 1224882). Further: nearly all actives have a fitted effect of over 35% in size. Summed up: (§1)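 HepG2 cells, 600/well, preincubated 5 h with CellTox Green dye, then exposed to Tox21 compounds in DMSO at 37 C for up to 40 h. Dead-cell DNA fluorescence read at the indicated time point.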
Experiment [2] in a line: A CellTox Green Cytotoxicity Assay to monitor cytotoxicity in HepG2 cells - 32 hour (AID 1224883). Further: nearly all actives have a fitted effect of over 50% in size. Further: potency means the concentration at half of the fitted maximal effect. The essentials: as §1
Experiment [3] can be described thus: A CellTox Green Cytotoxicity Assay to monitor cytotoxicity in HEK293 cells - 8 hour (AID 1224884). Further: nearly all actives have a fitted effect of over 35% in size. Further: potency means the concentration at half of the fitted maximal effect. The essentials:
(§2)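 HEK293 cells, 600/well, were preincubated 5 hours and then exposed to compounds at 37 C for up to 40 hours. A cell-impermeant cyanine dye staining dead-cell DNA was read by fluorescence at 0, 8, 16, 24, 32 and 40 h time points.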

A short description of experiment [4]: qHTS RealTime-Glo MT Cell Viability Assay in HepG2 cells - 16 hour (AID 1224885). Further: nearly all actives have a fitted effect of over 50% in size. Further: potency means the concentration at half of the fitted maximal effect. Summed up:
(§3)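 qHTS, HepG2, 600 cells/well, RealTime-Glo (NanoLuc + prosubstrate) added with cells; 5 h preincubation; DMSO compound addition; 37 C; luminescence at 0/8/16/24/32/40 h.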

Experiment [5] in a line: qHTS RealTime-Glo MT Cell Viability Assay in HEK293 cells - 24 hour (AID 1224886). Further: nearly all actives have a fitted effect of over 50% in size. Further: potency means the concentration at half of the fitted maximal effect. Summed up: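 Assay medium contained NanoLuc luciferase plus cell-permeant prosubstrate, added with HEK293 cells at 600 cells/well. After 5 h at 37 C/5% CO2 compounds were added; plates stayed at 37 C for 40 h with serial luminescence reads.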
Experiment [6] in a line: qHTS RealTime-Glo MT Cell Viability Assay in HEK293 cells - 8 hour (AID 1224887). Further: nearly all actives have a fitted effect of over 50% in size. Further: potency means the concentration at half of the fitted maximal effect. The essentials:
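600 cells/well were plated with the nonlytic NanoLuc/prosubstrate reagent, pre-incubated 5 h, then given 23 nL of compound in DMSO. Incubation at 37 C for 40 h, with luminescence from viable-cell-reduced substrate read repeatedly from 0 h.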
In general terms: qHTS replaces the single test concentration by a dilution series.

A short description of experiment [7]: A CellTox Green Cytotoxicity Assay to monitor cytotoxicity in HEK293 cells - 16 hour (AID 1224888). Further: nearly all actives have a fitted effect of over 35% in size. Further: potency means the concentration at half of the fitted maximal effect. Summed up:
as §2

A short description of experiment [8]: qHTS RealTime-Glo MT Cell Viability Assay in HepG2 cells - 0 hour (AID 1224889). Further: nearly all actives have a fitted effect of over 50% in size. Summed up: as §3
Experiment [9] in a line: A CellTox Green Cytotoxicity Assay to monitor cytotoxicity in HepG2 cells - 8 hour (AID 1224890). Further: nearly all actives have a fitted effect of over 45% in size. Further: potency means the concentration at half of the fitted maximal effect. Summed up:
as §1

Experiment [10] in a line: qHTS assay to identify small molecule antagonists of the estrogen receptor alpha (ER-alpha) signaling pathway using the BG1 cell line in the presence of 0.1 nM 17-beta-estradiol - cell viability counter screen (AID 1259241). Further: nearly all actives have a fitted effect of over 40% in size. Further: potency means the concentration at half of the fitted maximal effect. Summed up: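 Viability in VM7Luc4E2 cells after 22 hr compound exposure under 0.1 nM 17beta-estradiol stimulation, by CellTiter-Fluor.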
A short description of experiment [11]: qHTS assay to identify small molecule phospholipidosis (PLD) inducers (AID 1259344; active means well fitted curve in the direction sought with a large enough effect; an effect the other way counts as inactive or inconclusive). Summed up: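 Quantitative HTS in HepG2: compound plus LipidTOX Red dye for 24 h, paraformaldehyde fixation with Hoechst 33342, widefield high-content imaging; amiodarone as positive and DMSO as negative control.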
The nature of experiment [12]: qHTS assay to identify small molecule HDAC inhibitors (AID 1259364). Further: top concentration of the series differs between compounds; nearly all actives have a fitted effect of over 45% in size. Summed up: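 Wild-type HCT-116 cells, plated overnight at 37 C, exposed to compounds 2 hr at 37 C; luminogenic HDAC-Glo substrate then added 30 min at room temperature. Luminescence reports relative endogenous class I/II HDAC activity.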
A short description of experiment [13]: qHTS assay to identify small molecule HDAC inhibitors - cell viability counter screen (AID 1259365). Summed up: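 Cytotoxicity was gauged in wild-type HCT-116 cells after a brief 2hr treatment with DMSO-dissolved compounds at 37C and 5% CO2, using CellTiter-Glo luminescence developed for 30min at room temperature.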
Experiment [14] can be described thus: qHTS assay to identify small molecule agonists of the sonic hedgehog signaling (Shh) pathway - cell viability counter screen (AID 1259366). Further: nearly all actives have a fitted effect of over 50% in size. Further: potency means the concentration at half of the fitted maximal effect. Summed up:
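Stable Gli1-Luc NIH/3T3 clone, 2,000 cells/well. Compound exposure 24hr at 37C. Read-out: CellTiter-Fluor fluorescence.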

Experiment [15] is described as follows: qHTS assay to identify small molecule antagonists of the sonic hedgehog signaling (Shh) pathway - cell viability counter screen (AID 1259367). Further: nearly all actives have a fitted effect of over 55% in size. Further: potency means the concentration at half of the fitted maximal effect. Summed up:
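Seed 3T3 Gli1-Luc cells at 2,000 per well; incubate 4 hr; add compound in DMSO, then conditioned medium; incubate at 37C with 5% CO2; add CellTiter-Fluor after 23 hr; read fluorescence 1 hr later.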

Experiment [16] is described as follows: qHTS assay to identify small molecule agonists of the sonic hedgehog signaling (Shh) pathway (AID 1259368; calls by dose curve;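 further: NIH/3T3-derived 3T3Gli1-Luc cells carrying a stable Gli1-driven firefly luciferase reporter; series mostly up to about 92 µM; nearly all actives have a fitted effect of over 15% in size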). Summed up: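 NIH/3T3-derived 3T3Gli1-Luc cells with stably integrated Gli1-driven firefly luciferase, 2,000 cells/well, compounds added after 4 hr. Incubated 24 hr at 37C, 5% CO2; luminescence read after 30 min with luciferase reagent at room temperature.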

A short description of experiment [17]: qHTS assay to identify small molecule antagonists of the sonic hedgehog signaling (Shh) pathway (AID 1259369; calls by dose curve; further: nearly all actives have a fitted effect of over 45% in size; further: potency means the concentration at half of the fitted maximal effect). The essentials: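 NIH/3T3-derived Gli1-Luc reporter cells plated 4 h, dosed with compound, then stimulated with conditioned medium for 24 h at 37 C. Firefly luciferase luminescence read after 30 min with detection reagent at room temperature.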
A short description of experiment [18]: qHTS assay to identify small molecule antagonists of the androgen receptor (AR) signaling pathway using the MDA cell line in the presence of 0.5 nM R1881 - cell viability counter screen (AID 1259242). Further: nearly all actives have a fitted effect of over 45% in size. Further: potency means the concentration at half of the fitted maximal effect. Summed up: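 MDA-kb2 cells (MMTV-luciferase, AR/GR responsive) were treated with compounds plus 0.5 nM R1881 (final) for 16 hr at 37C, 0% CO2. Viability was then read in the same wells as live-cell protease fluorescence (CellTiter-Fluor, 30 min).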

Experiment [19] deals with Androgen receptor (Homo sapiens) (UniProt P10275). Kind of experiment: qHTS assay to identify small molecule antagonists of the androgen receptor (AR) signaling pathway using the MDA cell line in the presence of 0.5 nM R1881 (AID 1259243). Further: nearly all actives have a fitted effect of over 50% in size. The essentials: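 MDA-kb2 cells (MMTV-luciferase, responsive to AR and GR) at 3,000/well, rested 5 h at 37C, 0% CO2, then given compounds plus 0.5 nM R1881 (final) for 16 hr. Luciferase read with ONE-Glo after 30 min at room temperature.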
Sequence of Androgen receptor (Homo sapiens) (P10275 whole entry, looked up): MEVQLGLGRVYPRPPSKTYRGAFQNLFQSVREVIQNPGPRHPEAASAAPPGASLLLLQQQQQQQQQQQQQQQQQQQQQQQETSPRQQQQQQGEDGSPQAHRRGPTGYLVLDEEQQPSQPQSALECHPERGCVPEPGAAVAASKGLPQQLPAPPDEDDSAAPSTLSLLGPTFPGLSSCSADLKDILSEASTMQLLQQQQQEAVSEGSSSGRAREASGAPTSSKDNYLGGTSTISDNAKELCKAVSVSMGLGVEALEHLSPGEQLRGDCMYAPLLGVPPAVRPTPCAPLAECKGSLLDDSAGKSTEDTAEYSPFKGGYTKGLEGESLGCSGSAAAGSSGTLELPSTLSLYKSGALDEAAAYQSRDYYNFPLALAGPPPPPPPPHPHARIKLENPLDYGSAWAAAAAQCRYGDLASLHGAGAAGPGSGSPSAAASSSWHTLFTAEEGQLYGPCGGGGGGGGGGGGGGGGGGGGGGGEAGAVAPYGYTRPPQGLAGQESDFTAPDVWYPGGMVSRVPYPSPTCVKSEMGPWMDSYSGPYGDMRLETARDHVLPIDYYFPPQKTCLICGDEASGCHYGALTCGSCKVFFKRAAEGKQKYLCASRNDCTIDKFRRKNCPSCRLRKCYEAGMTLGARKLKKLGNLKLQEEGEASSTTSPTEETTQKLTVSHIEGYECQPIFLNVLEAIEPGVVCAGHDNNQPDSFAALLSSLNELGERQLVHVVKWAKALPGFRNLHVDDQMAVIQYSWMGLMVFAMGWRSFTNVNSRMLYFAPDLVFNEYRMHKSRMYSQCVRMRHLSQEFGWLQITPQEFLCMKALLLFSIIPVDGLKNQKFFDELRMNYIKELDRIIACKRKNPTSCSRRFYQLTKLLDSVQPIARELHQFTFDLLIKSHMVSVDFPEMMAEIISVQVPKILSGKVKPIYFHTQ

The target in experiment [20] is Estrogen receptor (Homo sapiens) (UniProt P03372). Kind of experiment: qHTS assay to identify small molecule antagonists of the estrogen receptor alpha (ER-alpha) signaling pathway using the BG1 cell line in the presence of 0.1 nM 17-beta-estradiol (AID 1259244). Further: nearly all actives have a fitted effect of over 50% in size. The essentials:
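VM7Luc4E2 cells (endogenous full-length ER-alpha, 4×ERE-luciferase), kept 5 days in phenol red-free, charcoal-stripped FBS medium; 4,000 cells/well. Compounds added with 0.1 nM (final) 17beta-estradiol, 22 hr at 37C; luminescence read with ONE-Glo after 30 min.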

Several values for one entry are separate records, joined by “and”; a condition that tells them apart may be missing. Equal entries are not always repeated. Records with an inconclusive call do not appear. Where a structure was tested more than once in an assay, its records may differ in their call. Activity calls are given as the source filed them. Unless noted, the call rests on the fitted dose curve; in most records, active means well fitted curve in the direction sought with a large enough effect in the repeat runs; inconclusive means weak or mixed curves; inactive means no such curve, though single readings can be large; an effect the other way counts as inactive or inconclusive.

Sequence of Estrogen receptor (Homo sapiens) (P03372 whole entry, looked up): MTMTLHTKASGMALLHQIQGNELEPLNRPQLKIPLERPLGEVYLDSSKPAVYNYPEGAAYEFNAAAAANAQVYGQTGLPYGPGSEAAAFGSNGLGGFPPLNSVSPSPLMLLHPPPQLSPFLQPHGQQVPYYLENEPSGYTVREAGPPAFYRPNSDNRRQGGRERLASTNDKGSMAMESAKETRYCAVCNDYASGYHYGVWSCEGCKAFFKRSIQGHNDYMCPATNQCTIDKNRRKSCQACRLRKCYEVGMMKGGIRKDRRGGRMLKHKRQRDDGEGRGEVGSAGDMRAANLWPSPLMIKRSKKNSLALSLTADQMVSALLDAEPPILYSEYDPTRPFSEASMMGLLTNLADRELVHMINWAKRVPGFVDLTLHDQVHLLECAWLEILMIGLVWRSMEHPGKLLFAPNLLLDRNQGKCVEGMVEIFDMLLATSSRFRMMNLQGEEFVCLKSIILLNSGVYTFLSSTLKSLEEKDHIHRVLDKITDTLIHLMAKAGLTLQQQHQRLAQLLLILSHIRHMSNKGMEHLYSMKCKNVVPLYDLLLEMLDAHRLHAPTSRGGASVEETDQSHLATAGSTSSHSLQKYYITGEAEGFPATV

On to `CC(COc1ccccc1)N(CCCl)Cc1ccccc1` (stereo not given), for which the Potency result in experiment [1], in [3], in [4], in [6], in experiment [7] and in experiment [8] was “inactive” each time. The Potency result in experiment [9], in [10], in experiment [11], in experiment [12], in experiment [13] and in experiment [14] was “inactive” each time. Besides, the Potency entry in [15] and in experiment [16] was “inactive” throughout. Besides, the Potency in experiment [2] was 55.5 µM (active); in experiment [5], 49.5 µM (active) and 49 µM (active); in experiment [17], 43.3 µM (active) and inactive.
On to `CC1=C(C=O)C(C)(C)CC=C1`, for which the Potency result in experiment [1], in experiment [2], in experiment [3], in [4], in experiment [5] and in experiment [6] was “inactive” each time. Moreover, the Potency entry in experiment [7], in [8], in [9], in experiment [10], in experiment [18] and in experiment [12] was “inactive” throughout. In addition, the Potency result in [13], in [14], in [15] and in experiment [16] was “inactive” in each case.
In the case of `O=C(O)Cn1cnnn1`, the Potency result in experiment [1], in [2], in experiment [3], in experiment [4], in [5] and in [6] was “inactive” each time. Moreover, the Potency result in experiment [7], in experiment [8], in experiment [9], in [10], in experiment [19] and in experiment [20] was “inactive” in each case. Besides, the Potency result in experiment [12], in experiment [13], in experiment [14], in experiment [15], in [16] and in experiment [17] was “inactive” in each case.
For the molecule `NC12CC3CC(CC(C3)C1)C2`, the Potency entry in experiment [1], in experiment [2], in [3], in experiment [4], in experiment [5] and in [6] was “inactive” each time. The Potency entry in experiment [7], in experiment [8], in [9], in experiment [10], in experiment [18] and in [11] was “inactive” throughout. Further, the Potency result in experiment [13], in [14], in experiment [15] and in [16] was “inactive” throughout.
As to `COc1ccc(CCN2CCC(Nc3nc4ccccc4n3Cc3ccc(F)cc3)CC2)cc1`, the Potency result in [1], in experiment [8], in experiment [12] and in [16] was “inactive” throughout. In addition, the Potency in experiment [2] was 19.9 µM (active) and 9.52 µM (active); in [3], 44.6 µM (active) and 26.8 µM (active); in experiment [4] it was 28.1 µM (active) and 21.3 µM (active); in experiment [5], 6.3 µM (active) and 10.7 µM (active); in experiment [6], 12.6 µM (active) and 9.52 µM (active); in [7] it was 35.4 µM (active) and 26.8 µM (active). The Potency in experiment [9] was 39.8 µM (active) and 23.9 µM (active); in [10], 49.6 µM (active); in experiment [18] it was 17.6 µM (active) and 21.1 µM (active); in experiment [14], 1.11 µM (active) and 3.76 µM (active); in experiment [15], 1.4 µM (active) and 11.9 µM (active); in experiment [17], 625 nM (active) and 3.35 µM (active).
Consider `O=C1NCC2(CCN(CCc3ccccc3)CC2)O1`, for which the Potency result in [1], in [2], in experiment [3], in [4], in [5] and in experiment [6] was “inactive” throughout. Also, the Potency entry in [7], in experiment [8], in experiment [9], in experiment [10], in [20] and in experiment [11] was “inactive” in each case. Also, the Potency entry in experiment [13], in experiment [14], in [15], in experiment [16] and in experiment [17] was “inactive” throughout.
